40 sequences from the OligoGym collection can be followed below.
Also: reference of the scale not given here.

One assay has as its target DUSP3. Put plainly: pooled miR-30 sensor sort-seq; sequence = guide strand. To be noted: shRNA.
Sequence TTGCCCACGTAGATCCGCGGGG returned a sensor-assay potency score (higher = more potent) of -0.843. The same measure, in the same setting: under TTCTTTTGAGCCAAAGCCTGGT stands -0.51; under TAGAAGTTGGCATTGGTGTTGA, 0.772; under TAGGCGATAACTAGCGTTGGGG, -0.821. On the same count and under the same terms, under TGAGGTTGAACTCCTGTGTGTC stands 0.0433. Same read-out and setting: the result for TCTGTCATTGAGCTGGCAGAGC reads -1.17; that for TCGTTGAGATCCTGCACCGAGA, -1.55. Sequence TCAATGAAGTCGGCAGCCCTTT returned a sensor-assay potency score (higher = more potent) of -0.941. The same measure, in the same setting: under TTGAACTCCTGTGTGTCGTTGG stands 0.854.

A further assay concerns the target DUSP5. The assay is described as above. The note with it: shRNA.
For the sequence TATTGCTTCTTGAAAGTGGGAG, the sensor-assay potency score (higher = more potent) is 0.394. As to TTAAAAACAAAAATCACAGTTG, the sensor-assay potency score (higher = more potent) is 0.309. TAGTGTAGGTGGGTCGCGCAGG displayed a sensor-assay potency score (higher = more potent) of -0.939. Take TTGGCGAGGAACTCGCACTTGG: the sensor-assay potency score (higher = more potent) was -0.725. Sequence ATGCATGGTAGGCACTTCCAAG returned a sensor-assay potency score (higher = more potent) of -1.82. TAGCTGACATTTACCACTGGTT yielded a sensor-assay potency score (higher = more potent) of -0.934. The same measure, in the same setting: the result for ATTCCGAGTAGAAAGTCTCATA reads -1.1; that for TTGAGGAAGTAGACCCGCGGGC, -0.647; that for TCCATTTGTAGTGTAGGTGGGT, -0.0708. Same read-out and setting: the result for TCCTCTCGCAGCTTCTGCCAGT reads -1.18; that for TTCCCTGACACAGTCAATGAAG, -1.14.

With TTTACATCCACGCAACACTCAG, the sensor-assay potency score (higher = more potent) was -1.07. The sequence TAGAAAGTCTCATATCCCCCTT had a sensor-assay potency score (higher = more potent) of -0.306. For the sequence TTTGAGGAAGTAGACCCGCGGG, the sensor-assay potency score (higher = more potent) was -0.969. Sequence TTCATAAGGTAAGCCATGCAGA registered a sensor-assay potency score (higher = more potent) of -0.386.

On to TTGTAGTGTAGGTGGGTCGCGC, for which the sensor-assay potency score (higher = more potent) was -0.607. On the same count and under the same terms, under TGTAGCTGACATTTACCACTGG stands 0.536. Same read-out and setting: under TTGACGTTGAGCGAGCCGCGCA stands -0.861; under TTCTGCTGAGCTCTGAGACTGT, -0.115; under TACAGTAGTCAGCACATGCTGT, -0.0745. Still for that read-out and setting: the result for TTACATCCACGCAACACTCAGG reads -0.32; that for TCTCACTCTCAATCTTCTCTTG, -0.536; that for TTGAGTGGGTAGGCACCGGTGC, -0.999.

In turn, TAGCGCGCCGACACCGCGCCGC registered a sensor-assay potency score (higher = more potent) of -0.777.

The next assay concerns the target EAPP. Described as above. To be noted: shRNA.
For the sequence TACTGCTCTGTCTTCATCCTCG, the sensor-assay potency score (higher = more potent) worked out at 0.413. Take AAAGACTTCATCCTTGTCGTAG: the sensor-assay potency score (higher = more potent) was -0.0566. Same read-out and setting: under TAGATGATTCACTTTCTCCGGT stands 0.266. TTCCACATCTGTCTCTGCCTTC gave a sensor-assay potency score (higher = more potent) of 0.205. Consider TAATTCAGCTTCCATCTCCTTT, for which the sensor-assay potency score (higher = more potent) is -0.368. Still for that read-out and setting: the result for TTGGTCACCTGTACTGCTCTGT reads 0.00284; that for TATATCTTAGAACCTCCTCTTT, -0.803.
